PubChem BioAssay (NCI)
The panel holds about 83,000 compounds, 20% with a hit somewhere; the sample as a whole holds those more often.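 For each line, cells grew in 96-well plates with the test compound present at a single concentration for 48 hours.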 The source made the active and inactive calls. How the source made its calls: active means growth percent below 10; inactive means the rest.

Assays:
Assay in all cases: NCI-60 one-dose screen, 48 h (100 = growth as untreated, 0 = no growth, -100 = all killed)
Details in all cases: 10 µM unless noted
[1] = system: HCT-15 colon
[2] = system: HT29 colon
[3] = system: SNB-75 CNS
[4] = system: SNB-19 CNS
[5] = system: U251 CNS
[6] = system: PC-3 prostate
[7] = system: SK-MEL-5 melanoma
[8] = system: UACC-62 melanoma
[9] = system: LOX IMVI melanoma
[10] = system: SK-MEL-28 melanoma

Measured: growth

CCCCCCC(=O)Nc1ncc(Cc2ccc(C)cc2)s1
inactive: [1] 35.5% | [2] 15.4% | [4] 44.2% | [5] 39% | [6] 41.7% | [7] 36.9% | [8] 31.1% | [9] 44.1% | [10] 66.5%
active: [3] -0.16%

CN(C)Cc1ccc(C(=O)Nc2ccc3ncnc(Nc4ccc(Oc5cccc(F)c5)c(Cl)c4)c3c2)cc1
inactive: [3] 18.5%
active: [1] -45.3% | [2] -35.4% | [4] -3.27% | [5] -28.1% | [6] 3.54% | [7] -82.6% | [8] -20.1% | [9] -96.2% | [10] -89.1%

CCCCCCOC(=O)CC1=C(C)/C(=C/c2[nH]c(-c3ccc[nH]3)cc2OC)N=C1C
inactive: [4] 12.8%
active: [1] -34.9% | [2] 1.26% | [3] -5.75% | [5] -68.8% | [6] -23% | [7] -92.1% | [8] -64.5% | [9] -82% | [10] -64.9%

COc1ccc(Nc2ncccc2NC(=O)c2cn(Cc3cccc(Oc4ccccc4)c3)nn2)cc1OC
inactive: [1] 67.7% | [2] 81.1% | [3] 76.2% | [4] 79.2% | [5] 74.5% | [6] 67.3% | [7] 45.1% | [8] 57.5% | [9] 67% | [10] 83.4%

Nc1n[nH]c2ccc([C@@H]3Nc4cc5[nH]ncc5cc4[C@H]4C5CCC(C5)[C@@H]34)cc12 (stereo not given in full)
active: [2] 6.61% | [3] -9.87% | [7] 9.55%
inactive: [1] 13.7% | [4] 20.4% | [5] 19% | [6] 25.1% | [8] 33.8% | [9] 25.4% | [10] 60.1%

CCOC(=O)CSc1nc2sc3c(c2c(=O)n1-c1ccc([N+](=O)[O-])cc1)CCCCC3
inactive: [1] 85.1% | [2] 78.6% | [3] 11% | [4] 78.8% | [5] 53.5% | [6] 73.2% | [7] 88.7% | [8] 74.9% | [9] 79.6% | [10] 84.1%

Cc1nc2sc(C(=O)Nc3ccc(Cl)cc3)c(N)c2cc1C(O)c1ccccc1 (stereo not given)
inactive: [1] 28.9% | [2] 25% | [3] 26.5% | [4] 41.2% | [5] 32.8% | [6] 21.9% | [7] 30.4% | [8] 17.7% | [9] 33.4% | [10] 57.5%

O=C1C(Cl)=C(NCCN2CCOCC2)C(=O)c2ncccc21
inactive: [3] 88.3% | [4] 17.3% | [5] 29.6% | [6] 38.1%
active: [1] -38% | [2] -27.6% | [7] -94.1% | [8] -51.2% | [9] -57.3% | [10] -84.3%

CCc1ccc(CCC(=O)Nc2ncc(Cc3ccc(Cl)cc3)s2)o1
active: [2] 8.1% | [3] -7.87%
inactive: [1] 21.9% | [4] 50.6% | [5] 22.8% | [6] 29.3% | [7] 34.6% | [8] 33.3% | [9] 47.6% | [10] 66.3%

NC(=O)c1ccc(NC(=O)c2oc3ccccc3c2-c2cnn(-c3ccccc3)c2)cc1
inactive: [1] 43.2% [50 µM] | [8] 45.3% [50 µM] | [10] 25.6% [50 µM]
active: [2] 2.07% [50 µM] | [3] -25.5% [50 µM] | [4] 2.3% [50 µM] | [5] -19.2% [50 µM] | [6] 6.29% [50 µM] | [7] 4.65% [50 µM] | [9] -22.6% [50 µM]

C=CC(=O)NCCOc1cccc(Nc2cc(NCCCNC(=O)C3CCC3)c(Br)cn2)c1
active: [1] 1.43% | [2] -15.2% | [3] -69.2% | [4] 5.36% | [5] 0.984% | [6] 5.12% | [7] -41.4% | [8] -34.7% | [9] -25.3% | [10] -11.9%
